Screens from PubChem.
ATXN2 expr inh: ATXN2 expression inhibition. HEK-293 ATXN2-luciferase reporter, luminescence, 24 h. Potency, µM (top dose mostly 57 µM), for inactives: at the top dose activity change, negative = inhibition, hits mostly inhibitors. 360,000 tested, 0.72% active; also: potency is read from the fitted curve at half-maximal effect; % is scaled to controls: 0 for no effect and ±100 for the full control effect; nearly all actives have a fitted effect of over 55% in size
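ATXN2-luciferase reporter cells (luciferase flanked by upstream and downstream ATXN2 gene portions) were treated 24 h at 37 °C with compounds at up to 57 uM. SteadyGlo luminescence gave expression; GF-AFC fluorescence gave viability.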
SW480 rerep: inducers of DNA re-replication in SW480 colon cancer cells; SW480 DNA re-replication, Hoechst DNA content imaging, 48 h; Potency, µM (top dose mostly 46.1 µM), for the others: top-dose re-replication activation, most hits filed as activators; 340,000 tested, 1.8% active; AID 624297; also: potency is read from the fitted curve at half-maximal effect; % of control where 0% means no effect; nearly all actives have a fitted effect of over 55% in size
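250 cells/well; 23 nL cpd via pin tool; 48 hr, 37 C, 5% CO2; Hoechst 40 min; imager read of total nuclear intensity, ex 405/em 500-530 nm.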
IL1B secr inh: blocks inflammasome-driven IL-1 beta release; THP-1 LPS/ATP IL-1B secretion, AlphaLISA, 16 h; active compounds read low; activity change, % at 57.5 µM; 360,000 tested, 4.7% active; in the data active = activity change below about -50%; inconclusive = mostly about -30% to -49%; also: % is scaled to controls: 0 for no effect and ±100 for the full control effect
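THP-1 cells pretreated 1 hr with compounds (up to 57.5 uM final), then stimulated with LPS (250 ng/mL final) plus ATP (1.25 mM final); secreted IL-1B measured by AlphaLISA after 16 hr, decreased signal indicating inhibition.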
S2 tox: viability counter-screen for ATXN expression inhibitors; S2 cells (HEK-293 line with an ATXN2-luciferase reporter) viability, CellTiter-Fluor protease fluorescence, 24 h; Potency, µM (highest dose often 56.7 µM), usual class: cytotoxic; 400,000 tested, 0.49% active; AID 651635; also: potency is read from the fitted curve at half-maximal effect; nearly all actives have a fitted effect of over 40% in size
PINK1 expr mod: modulators of PINK1 expression; PINK1 immunofluorescence, high-content cytometry, 24 h; Potency, µM (doses to about 76.6 µM), for the others: at the top dose activation (PINK1 increase), hits mostly activators; 410,000 tested, 0.2% active; AID 624263; active = well fitted activation curve with a large enough effect; inconclusive = small, poorly fitted or top-dose-only effect; cell line not stated here; also: potency is read from the fitted curve at half-maximal effect; % of control where 0% means no effect; nearly all actives have a fitted effect of over 65% in size
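Cells are seeded, rested 12 hours, then given compound at five concentrations or DMSO for 24 hours. After fixation, blocking and antibody staining, PINK1 amount and mitochondrial localization are scored; CCCP serves as control.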
MCF10A rerep: DNA re-replication induction in MCF 10a cells. 350,000 tested, 2.9% active. Potency, µM (doses to about 46.1 µM), for the others: at the top dose activity, positive = re-replication, hits mostly activators. MCF 10A DNA re-replication, Hoechst nuclear intensity, 48 h; also: potency is read from the fitted curve at half-maximal effect; % of control where 0% means no effect; nearly all actives have a fitted effect of over 50% in size
Numbers without * were called inactive; [ ] = remark or other dose. Shown are actives, neighbours in structure and some others; about 7.1% of the full set was active somewhere. Unless noted, calls follow the shape of the dose curve; as a rule, active = well fitted curve in the direction sought with a large enough effect; inconclusive = small, poorly fitted or top-dose-only effect, or another doubt; inactive = no such curve, though single readings can be large; an effect the other way counts as inactive or inconclusive.

Screening Cc1cc2nc(CCN(Cc3cccnc3)C(=S)Nc3ccccc3)[nH]c2cc1C returned ATXN2 expr inh 3%, SW480 rerep 4%, IL1B secr inh -50*, S2 tox inactive and MCF10A rerep 16µM*.
Screening CCOc1ccc(OCc2cccc(C(=O)Nc3ccc(CN4CCCCC4)cc3)c2)cc1 returned ATXN2 expr inh inconclusive, SW480 rerep inconclusive, IL1B secr inh -100*, S2 tox inconclusive, PINK1 expr mod -3% and MCF10A rerep inconclusive.
COc1ccccc1CNC(=O)Cn1c(=O)oc2cc(S(=O)(=O)N3CCC(C)CC3)ccc21 was read as ATXN2 expr inh -20%, S2 tox inactive and PINK1 expr mod 4%.
N=c1oc2ccc(Br)cc2cc1C(=O)NCc1ccccc1 was read as ATXN2 expr inh -16%, SW480 rerep 0%, IL1B secr inh 0, S2 tox inactive, PINK1 expr mod inconclusive and MCF10A rerep -2%.
Screening COc1ccc(NC(=O)N2CCN(Cc3nc4ccc(C)cc4o3)CC2)cc1OC returned ATXN2 expr inh 3%, S2 tox inactive and PINK1 expr mod 0%.
`O=C(/C=C/c1ccc2ccccc2n1)N1CCN(S(=O)(=O)c2ccccc2F)CC1` gave SW480 rerep 11%, IL1B secr inh -76*, S2 tox inconclusive, PINK1 expr mod -1% and MCF10A rerep inconclusive.
For C=CCCC(=O)Nc1nc(C)c(-c2csc(Nc3cc(OC)ccc3OC)n2)s1 the results were ATXN2 expr inh -36%, SW480 rerep 23µM*, IL1B secr inh -3, S2 tox inactive, PINK1 expr mod 4% and MCF10A rerep inconclusive.
CCOC(=O)c1cc(C#N)c(N2CCN(C(=O)c3cccc(C(F)(F)F)c3)CC2)nc1C(F)(F)F was read as ATXN2 expr inh -28%, SW480 rerep 7%, IL1B secr inh inconclusive, S2 tox inactive, PINK1 expr mod 1% and MCF10A rerep 21%.
Screening C=CCc1cccc2cc(C(=O)NCc3cccnc3)c(=O)oc12 returned ATXN2 expr inh -2%, SW480 rerep inconclusive, IL1B secr inh inconclusive, S2 tox inactive and MCF10A rerep 7%.
For Nc1c(C(=O)Nc2ccc(F)c(F)c2)sc2nc(-c3ccncc3)ccc12 the results were ATXN2 expr inh 4%, S2 tox inactive and PINK1 expr mod 1%.
Screening COCCCNC(=O)c1ccc(Cn2c(=O)c3ccccc3n(Cc3ccccc3C#N)c2=O)cc1 returned ATXN2 expr inh inconclusive, SW480 rerep 21%, IL1B secr inh 13, S2 tox inactive, PINK1 expr mod 7% and MCF10A rerep 23µM*.
Screening c1cnc(-c2nnc3n2CCCCC3)cn1 returned ATXN2 expr inh 2%, SW480 rerep inconclusive, IL1B secr inh 21, S2 tox inactive, PINK1 expr mod -2%[38.3 µM] and MCF10A rerep 1.5µM*.
For O=C1C=C(c2ccc3ncccc3c2)C[C@@H](c2ccc(Cl)cc2)C1 the results were ATXN2 expr inh inconclusive, SW480 rerep 8%, IL1B secr inh -15, S2 tox inconclusive, PINK1 expr mod 4% and MCF10A rerep 23µM*.
N#Cc1cccnc1N1CCN(C(=O)c2cccc3c2C(=O)c2ccc(-c4ccc(Cl)c(C(F)(F)F)c4)cc2S3(=O)=O)CC1 was read as ATXN2 expr inh 7%, SW480 rerep 1%, IL1B secr inh 11, S2 tox inactive, PINK1 expr mod 1% and MCF10A rerep -2%.
Screening CCS(=O)(=O)Nc1cccc(C2=NN(C(=O)c3ccco3)C(c3ccco3)C2)c1 (centres undefined) returned ATXN2 expr inh -16%, SW480 rerep 13µM*, IL1B secr inh -22, S2 tox inconclusive, PINK1 expr mod 13% and MCF10A rerep 13µM*.
Screening COc1c(Cl)cc(C(=O)Nc2cc(-c3nc4ccccc4[nH]3)ccc2C)cc1Cl returned ATXN2 expr inh inconclusive, S2 tox 10µM* and PINK1 expr mod 2%.
